# Source: publication PMC5700166
# Residue numbers refer to the chain shown, from its start.
# Assays:
# Assay in all cases: protein-binding microarray (PBM); PBM: ~300 nM protein, 6 mM HEPES pH 7.8, 80 mM KCl, 0.5 mM EDTA, 0.5 mM EGTA, 6% glycerol, 35 ng/ul poly-dIdC, 1% milk, 1 h, room temperature; Ap Aiptasia and Nv Nematostella (sea anemones) / Co Capsaspora / Aq Amphimedon (sponge) / Dm Drosophila / Hu human; RHD is the Rel homology domain; high values mean tight binding
# Conditions in all cases: dsDNA, one strand shown
# GST-Ap-NF-kB RHD = molecular target: T1, GST-Ap-NF-kB RHD (Exaiptasia pallida (Aiptasia), UniProt A0A913YAJ5 2-422)
# T1 sequence: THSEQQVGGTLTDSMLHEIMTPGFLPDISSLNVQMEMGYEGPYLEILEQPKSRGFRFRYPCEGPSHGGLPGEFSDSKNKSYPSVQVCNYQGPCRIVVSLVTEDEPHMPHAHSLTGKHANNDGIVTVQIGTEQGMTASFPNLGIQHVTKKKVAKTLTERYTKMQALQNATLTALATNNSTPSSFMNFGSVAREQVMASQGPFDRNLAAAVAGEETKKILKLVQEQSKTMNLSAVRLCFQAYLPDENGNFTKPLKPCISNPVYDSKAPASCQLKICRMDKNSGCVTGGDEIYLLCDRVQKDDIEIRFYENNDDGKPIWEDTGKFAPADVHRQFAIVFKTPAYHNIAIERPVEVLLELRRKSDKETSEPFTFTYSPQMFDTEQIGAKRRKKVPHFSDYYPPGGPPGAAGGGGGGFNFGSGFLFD
# [1] = molecular target: T2, GST-Nv-NF-kB (Cys allele) (Nematostella vectensis, UniProt E5G601 2-411)
# T2 sequence: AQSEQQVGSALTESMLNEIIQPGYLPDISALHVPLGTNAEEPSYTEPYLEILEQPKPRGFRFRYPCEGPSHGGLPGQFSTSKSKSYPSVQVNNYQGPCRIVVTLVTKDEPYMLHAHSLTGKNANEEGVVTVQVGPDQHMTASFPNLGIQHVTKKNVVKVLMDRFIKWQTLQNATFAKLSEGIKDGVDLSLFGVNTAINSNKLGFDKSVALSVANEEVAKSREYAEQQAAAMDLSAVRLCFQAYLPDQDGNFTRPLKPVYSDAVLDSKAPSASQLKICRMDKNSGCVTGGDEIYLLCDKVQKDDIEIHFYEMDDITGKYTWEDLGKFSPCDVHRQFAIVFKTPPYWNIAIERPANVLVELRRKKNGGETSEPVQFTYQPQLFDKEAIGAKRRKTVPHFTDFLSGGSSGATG
# [2] = molecular target: T3, GST-Nv-NF-kB (Ser allele) (Nematostella vectensis, UniProt A7UNT2 2-411)
# T3 sequence: T2 sequence with Q21R, C66S, S207N, E215Q, V217A, E225K, A268E, D399E
# GST-Co-NF-kB = molecular target: T4, GST-Co-NF-kB (Capsaspora owczarzaki, UniProt F1ARL5 200-546)
# T4 sequence: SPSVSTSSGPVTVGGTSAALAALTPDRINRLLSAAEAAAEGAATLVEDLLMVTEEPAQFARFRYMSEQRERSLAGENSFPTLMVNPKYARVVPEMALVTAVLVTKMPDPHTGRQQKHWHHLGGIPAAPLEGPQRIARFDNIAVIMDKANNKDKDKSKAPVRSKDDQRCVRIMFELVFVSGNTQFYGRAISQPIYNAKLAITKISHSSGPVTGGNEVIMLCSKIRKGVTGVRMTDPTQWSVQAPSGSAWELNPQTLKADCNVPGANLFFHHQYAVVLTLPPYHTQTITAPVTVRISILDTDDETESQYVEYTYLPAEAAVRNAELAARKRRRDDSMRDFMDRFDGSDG
# GST-Dm-Relish = molecular target: T5, GST-Dm-Relish (Drosophila melanogaster, UniProt Q94527 99-473)
# T5 sequence: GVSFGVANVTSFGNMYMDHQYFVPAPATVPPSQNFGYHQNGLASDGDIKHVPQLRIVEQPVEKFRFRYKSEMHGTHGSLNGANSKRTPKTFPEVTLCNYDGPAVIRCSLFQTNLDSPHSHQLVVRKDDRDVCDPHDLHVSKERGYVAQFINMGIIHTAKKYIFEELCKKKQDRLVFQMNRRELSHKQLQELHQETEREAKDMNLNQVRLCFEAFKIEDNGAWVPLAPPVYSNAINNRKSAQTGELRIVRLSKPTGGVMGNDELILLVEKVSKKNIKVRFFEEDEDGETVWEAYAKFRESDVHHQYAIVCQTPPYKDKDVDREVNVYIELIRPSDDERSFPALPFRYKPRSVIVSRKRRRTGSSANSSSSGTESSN
# GST-Aq-NF-kB = molecular target: T6, GST-Aq-NF-kB (Amphimedon queenslandica, UniProt A9Y5G7 2-389)
# T6 sequence: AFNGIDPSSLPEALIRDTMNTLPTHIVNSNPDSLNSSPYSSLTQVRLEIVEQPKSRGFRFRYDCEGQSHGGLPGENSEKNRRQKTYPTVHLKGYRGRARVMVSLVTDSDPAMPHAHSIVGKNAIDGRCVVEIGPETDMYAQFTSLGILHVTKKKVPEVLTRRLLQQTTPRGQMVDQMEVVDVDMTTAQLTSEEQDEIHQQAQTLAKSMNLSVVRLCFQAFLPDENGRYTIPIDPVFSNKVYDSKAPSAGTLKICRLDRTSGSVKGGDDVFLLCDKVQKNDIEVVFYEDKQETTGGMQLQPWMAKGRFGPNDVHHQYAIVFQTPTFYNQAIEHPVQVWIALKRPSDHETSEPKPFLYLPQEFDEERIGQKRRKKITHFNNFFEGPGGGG
# GST-Hu-p50 = GST-Hu-p50 (Homo sapiens, UniProt P19838 7-356)
# Chain of GST-Hu-p50 (P19838 7-356): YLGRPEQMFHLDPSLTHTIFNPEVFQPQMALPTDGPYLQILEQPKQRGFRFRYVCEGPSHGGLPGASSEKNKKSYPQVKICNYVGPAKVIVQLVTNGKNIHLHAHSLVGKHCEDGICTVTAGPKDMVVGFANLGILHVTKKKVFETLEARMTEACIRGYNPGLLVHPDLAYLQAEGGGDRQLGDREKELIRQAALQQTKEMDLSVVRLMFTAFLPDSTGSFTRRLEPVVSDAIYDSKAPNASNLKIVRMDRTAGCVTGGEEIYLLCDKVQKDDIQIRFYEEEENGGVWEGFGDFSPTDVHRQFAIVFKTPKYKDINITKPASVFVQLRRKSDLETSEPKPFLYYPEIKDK
Sequence,binding signal (GST-Ap-NF-kB RHD) [z-score],binding signal [1] [z-score],binding signal [2] [z-score],binding signal (GST-Co-NF-kB) [z-score],binding signal (GST-Dm-Relish) [z-score],binding signal (GST-Aq-NF-kB) [z-score],binding signal (GST-Hu-p50) [z-score]
CCGATTAACATCAAAATCCCCCATGATGTTAATCGGGTCTTGATTCGCTTGACGCTGCTG,9.1,9.28,10.2,6.67,8.88,7.37,7.45
CCGATTAACATCAGGGGGTAACATGATGTTAATCGGGTCTTGATTCGCTTGACGCTGCTG,4.79,3.69,4.43,7.22,2.49,3.72,4.06
CCGATTAACATCAGGAATGCCCCTGATGTTAATCGGGTCTTGATTCGCTTGACGCTGCTG,5.19,6.58,3.31,1.64,5.92,7.72,5.39
CCGATTAACATCAGAAAGCCCCCTGATGTTAATCGGGTCTTGATTCGCTTGACGCTGCTG,6.56,7.59,5.42,2.16,7.39,6.98,6.29
CCGATTAACATCAGGGGAGGTTATGATGTTAATCGGGTCTTGATTCGCTTGACGCTGCTG,4.62,3.22,4.77,4.52,1.82,3.84,3.74
CCGATTAACATCACATAATCCCCTGATGTTAATCGGGTCTTGATTCGCTTGACGCTGCTG,7.93,9.03,9.99,3.86,6.27,6.55,6.8
CCGATTAACATCAGGGAATTTAATGATGTTAATCGGGTCTTGATTCGCTTGACGCTGCTG,3.7,6.07,6.59,4.07,4.24,5.09,4.45
CCGATTAACATCACACATCCCCCTGATGTTAATCGGGTCTTGATTCGCTTGACGCTGCTG,4.83,4.4,5.41,4.17,3.19,3.87,4.48
CCGATTAACATCAGGGGGTGCACTGATGTTAATCGGGTCTTGATTCGCTTGACGCTGCTG,3.65,2.71,3.9,2.55,6.6,4.95,4.23
CCGATTAACATCAGGGAATACCCTGATGTTAATCGGGTCTTGATTCGCTTGACGCTGCTG,8.89,11.2,8.44,3.79,9.63,10.2,6.01
CCGATTAACATCAGAGTATTCCCTGATGTTAATCGGGTCTTGATTCGCTTGACGCTGCTG,3.08,2.98,3.2,2.71,2.22,3.06,1.6
CCGATTAACATCAGGGGATTACCTGATGTTAATCGGGTCTTGATTCGCTTGACGCTGCTG,9.27,10.5,9.69,3.93,9.7,9.77,6.76
CCGATTAACATCAAGGGGGGATGTGATGTTAATCGGGTCTTGATTCGCTTGACGCTGCTG,5.69,4.01,5.38,4.75,4.07,4.34,4.32
CCGATTAACATCAAATTCCCGGGTGATGTTAATCGGGTCTTGATTCGCTTGACGCTGCTG,3.33,3.9,3.88,4.43,3.94,3.13,3.85
CCGATTAACATCAGGGGGGTTTATGATGTTAATCGGGTCTTGATTCGCTTGACGCTGCTG,7.17,5.54,6.69,4.39,8.97,6.15,6.31
CCGATTAACATCAGAATTTCCCATGATGTTAATCGGGTCTTGATTCGCTTGACGCTGCTG,3.88,5.46,4.83,4.63,3.42,5.17,4.04
CCGATTAACATCACGAAATCCCCTGATGTTAATCGGGTCTTGATTCGCTTGACGCTGCTG,8.93,9.59,11.6,4,8.34,6.39,7.74
CCGATTAACATCAAATTCCCGCCTGATGTTAATCGGGTCTTGATTCGCTTGACGCTGCTG,3.27,4.23,4.63,3.86,3.49,3.39,3.12
CCGATTAACATCAAAGTCCCCCCTGATGTTAATCGGGTCTTGATTCGCTTGACGCTGCTG,7.56,6.37,5.95,9.05,7.85,6.3,5.64
CCGATTAACATCAAATTTCCCGGTGATGTTAATCGGGTCTTGATTCGCTTGACGCTGCTG,4.14,4.99,4.8,6.34,3.56,4.88,4.39
CCGATTAACATCAGGGGGGTGAATGATGTTAATCGGGTCTTGATTCGCTTGACGCTGCTG,3.76,4.08,4.43,5.24,4.14,4.32,4.12
CCGATTAACATCAGGATTCCCCATGATGTTAATCGGGTCTTGATTCGCTTGACGCTGCTG,9.56,9.44,8.33,6.71,8.76,6.46,5.89
CCGATTAACATCAAGGGGAAAACTGATGTTAATCGGGTCTTGATTCGCTTGACGCTGCTG,7.51,8.85,11,8,5.32,6.55,6.9
CCGATTAACATCAAAAAGTCCCCTGATGTTAATCGGGTCTTGATTCGCTTGACGCTGCTG,9.45,10.8,11.1,5.57,10,8.93,7.85
CCGATTAACATCAGGGATTACCCTGATGTTAATCGGGTCTTGATTCGCTTGACGCTGCTG,8.01,10,7.06,2.89,9.47,8.71,4.78
